ChEMBL document CHEMBL1961873, “Compounds: GSK PKIS; Assays: Nanosyn kinase panel” (2012)

What was measured:
[1] = target: T1, Inhibitor of nuclear factor kappa-B kinase subunit epsilon (Homo sapiens) (UniProt Q14164); conditions: at 1 µM;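 also: reported values are averaged percent inhibition figures against human IKKε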
T1 sequence (whole entry): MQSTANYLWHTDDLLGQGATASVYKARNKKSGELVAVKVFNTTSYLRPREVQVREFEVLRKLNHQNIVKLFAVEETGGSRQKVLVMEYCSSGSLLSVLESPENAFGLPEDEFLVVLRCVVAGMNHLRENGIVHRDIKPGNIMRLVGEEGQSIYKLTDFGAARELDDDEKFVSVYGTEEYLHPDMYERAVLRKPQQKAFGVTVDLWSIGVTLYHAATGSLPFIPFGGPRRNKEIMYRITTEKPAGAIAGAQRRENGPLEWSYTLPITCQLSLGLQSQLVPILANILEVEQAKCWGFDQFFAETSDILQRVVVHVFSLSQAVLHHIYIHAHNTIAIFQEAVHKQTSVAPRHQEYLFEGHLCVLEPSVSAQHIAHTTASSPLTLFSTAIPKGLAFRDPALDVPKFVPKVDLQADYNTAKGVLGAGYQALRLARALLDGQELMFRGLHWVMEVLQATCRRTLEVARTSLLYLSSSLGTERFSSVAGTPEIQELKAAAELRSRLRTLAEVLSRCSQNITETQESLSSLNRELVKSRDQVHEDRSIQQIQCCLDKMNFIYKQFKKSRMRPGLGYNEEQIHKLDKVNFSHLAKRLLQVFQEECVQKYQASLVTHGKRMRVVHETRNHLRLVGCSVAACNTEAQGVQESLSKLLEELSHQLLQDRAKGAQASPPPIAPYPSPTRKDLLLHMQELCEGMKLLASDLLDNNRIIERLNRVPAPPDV

[2] = target: T2, Serine/threonine-protein kinase Nek1 (Homo sapiens) (UniProt Q96PY6); conditions: at 0.1 µM
T2 sequence (whole entry): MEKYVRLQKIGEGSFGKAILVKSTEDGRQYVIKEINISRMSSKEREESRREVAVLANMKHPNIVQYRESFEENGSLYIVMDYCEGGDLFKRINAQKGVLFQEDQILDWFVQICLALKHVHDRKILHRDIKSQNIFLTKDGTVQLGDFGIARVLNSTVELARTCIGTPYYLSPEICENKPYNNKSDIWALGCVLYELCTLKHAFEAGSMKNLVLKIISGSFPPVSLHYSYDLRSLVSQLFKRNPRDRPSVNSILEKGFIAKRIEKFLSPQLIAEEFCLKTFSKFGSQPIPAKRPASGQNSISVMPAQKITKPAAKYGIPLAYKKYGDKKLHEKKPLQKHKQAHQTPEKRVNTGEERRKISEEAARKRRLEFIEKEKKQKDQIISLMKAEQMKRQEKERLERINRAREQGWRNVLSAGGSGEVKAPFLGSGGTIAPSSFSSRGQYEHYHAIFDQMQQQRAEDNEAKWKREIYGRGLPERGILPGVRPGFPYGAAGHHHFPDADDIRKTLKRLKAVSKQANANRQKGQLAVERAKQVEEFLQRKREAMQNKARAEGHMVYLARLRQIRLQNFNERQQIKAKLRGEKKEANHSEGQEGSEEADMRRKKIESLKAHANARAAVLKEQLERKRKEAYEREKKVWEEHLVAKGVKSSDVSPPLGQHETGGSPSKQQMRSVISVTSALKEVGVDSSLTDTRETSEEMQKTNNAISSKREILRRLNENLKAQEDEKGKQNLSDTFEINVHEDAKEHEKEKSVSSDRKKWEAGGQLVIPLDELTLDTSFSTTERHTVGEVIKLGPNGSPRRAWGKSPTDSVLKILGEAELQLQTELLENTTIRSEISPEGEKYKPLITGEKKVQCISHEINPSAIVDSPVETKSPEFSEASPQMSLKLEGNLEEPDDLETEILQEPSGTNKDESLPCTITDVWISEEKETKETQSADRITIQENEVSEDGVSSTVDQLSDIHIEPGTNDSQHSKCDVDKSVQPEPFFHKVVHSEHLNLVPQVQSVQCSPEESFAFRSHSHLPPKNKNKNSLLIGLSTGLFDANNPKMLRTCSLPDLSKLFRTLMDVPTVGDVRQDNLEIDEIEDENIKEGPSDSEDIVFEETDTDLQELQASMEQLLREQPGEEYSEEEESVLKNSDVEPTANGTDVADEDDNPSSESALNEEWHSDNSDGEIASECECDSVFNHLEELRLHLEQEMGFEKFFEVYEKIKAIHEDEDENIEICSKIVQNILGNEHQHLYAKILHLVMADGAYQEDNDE

[3] = target: T2, Serine/threonine-protein kinase Nek1 (Homo sapiens); conditions: at 1 µM
[4] = target: T3, Serine/threonine-protein kinase Nek2 (Homo sapiens) (UniProt P51955); conditions: at 0.1 µM
T3 sequence (whole entry): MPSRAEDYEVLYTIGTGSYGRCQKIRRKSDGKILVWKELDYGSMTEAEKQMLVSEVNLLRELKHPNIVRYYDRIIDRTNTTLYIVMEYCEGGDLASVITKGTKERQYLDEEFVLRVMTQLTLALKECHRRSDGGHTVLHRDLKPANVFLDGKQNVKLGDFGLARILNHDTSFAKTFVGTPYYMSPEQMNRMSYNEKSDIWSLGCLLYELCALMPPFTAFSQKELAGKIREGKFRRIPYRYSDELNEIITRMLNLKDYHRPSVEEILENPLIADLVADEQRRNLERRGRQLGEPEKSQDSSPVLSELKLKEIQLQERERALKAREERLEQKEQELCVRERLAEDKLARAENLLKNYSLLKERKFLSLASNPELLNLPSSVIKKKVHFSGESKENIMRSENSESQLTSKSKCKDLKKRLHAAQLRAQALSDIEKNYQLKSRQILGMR

[5] = target: T3, Serine/threonine-protein kinase Nek2 (Homo sapiens); conditions: at 1 µM
[6] = target: Serine/threonine-protein kinase Nek6 (Homo sapiens) (UniProt Q9HC98); conditions: at 0.1 µM
[7] = target: Serine/threonine-protein kinase Nek6 (Homo sapiens) (UniProt Q9HC98); conditions: at 1 µM
[8] = target: Serine/threonine-protein kinase Nek7 (Homo sapiens) (UniProt Q8TDX7); conditions: at 0.1 µM
[9] = target: Serine/threonine-protein kinase Nek7 (Homo sapiens) (UniProt Q8TDX7); conditions: at 1 µM
[10] = target: T4, Serine/threonine-protein kinase Nek9 (Homo sapiens) (UniProt Q8TD19); conditions: at 0.1 µM
T4 sequence (whole entry): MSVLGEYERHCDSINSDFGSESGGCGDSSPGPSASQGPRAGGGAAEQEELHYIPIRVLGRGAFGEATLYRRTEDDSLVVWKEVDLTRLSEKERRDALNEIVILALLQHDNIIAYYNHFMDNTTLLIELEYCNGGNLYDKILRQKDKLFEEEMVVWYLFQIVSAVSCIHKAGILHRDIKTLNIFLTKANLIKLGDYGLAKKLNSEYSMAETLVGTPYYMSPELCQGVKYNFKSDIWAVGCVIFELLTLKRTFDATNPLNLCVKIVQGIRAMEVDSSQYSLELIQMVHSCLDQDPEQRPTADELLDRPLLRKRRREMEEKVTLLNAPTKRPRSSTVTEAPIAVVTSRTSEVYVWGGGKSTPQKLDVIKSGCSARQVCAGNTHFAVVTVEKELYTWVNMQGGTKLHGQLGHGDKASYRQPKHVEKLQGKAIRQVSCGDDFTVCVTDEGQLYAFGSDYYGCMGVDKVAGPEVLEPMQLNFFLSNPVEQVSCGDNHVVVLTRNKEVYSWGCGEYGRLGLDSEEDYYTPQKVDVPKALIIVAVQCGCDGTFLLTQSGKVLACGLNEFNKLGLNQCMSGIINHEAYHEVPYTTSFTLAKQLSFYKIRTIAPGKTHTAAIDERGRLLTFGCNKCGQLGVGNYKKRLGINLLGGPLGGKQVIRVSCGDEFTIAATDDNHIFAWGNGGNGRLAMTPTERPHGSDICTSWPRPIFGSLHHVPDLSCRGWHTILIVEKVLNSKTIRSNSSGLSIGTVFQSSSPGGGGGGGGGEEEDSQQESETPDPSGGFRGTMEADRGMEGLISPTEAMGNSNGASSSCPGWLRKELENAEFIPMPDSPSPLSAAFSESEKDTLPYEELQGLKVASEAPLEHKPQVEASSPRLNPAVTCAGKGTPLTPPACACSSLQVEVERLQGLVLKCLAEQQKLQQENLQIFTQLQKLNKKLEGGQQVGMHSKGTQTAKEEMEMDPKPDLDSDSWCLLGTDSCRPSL

[11] = target: T4, Serine/threonine-protein kinase Nek9 (Homo sapiens); conditions: at 1 µM
[12] = target: Serine/threonine-protein kinase PLK1 (Homo sapiens) (UniProt P53350); conditions: at 0.1 µM
[13] = target: Serine/threonine-protein kinase PLK1 (Homo sapiens) (UniProt P53350); conditions: at 1 µM
[14] = target: T5, Dual specificity protein kinase TTK (Homo sapiens) (UniProt P33981); conditions: at 0.1 µM
T5 sequence (whole entry): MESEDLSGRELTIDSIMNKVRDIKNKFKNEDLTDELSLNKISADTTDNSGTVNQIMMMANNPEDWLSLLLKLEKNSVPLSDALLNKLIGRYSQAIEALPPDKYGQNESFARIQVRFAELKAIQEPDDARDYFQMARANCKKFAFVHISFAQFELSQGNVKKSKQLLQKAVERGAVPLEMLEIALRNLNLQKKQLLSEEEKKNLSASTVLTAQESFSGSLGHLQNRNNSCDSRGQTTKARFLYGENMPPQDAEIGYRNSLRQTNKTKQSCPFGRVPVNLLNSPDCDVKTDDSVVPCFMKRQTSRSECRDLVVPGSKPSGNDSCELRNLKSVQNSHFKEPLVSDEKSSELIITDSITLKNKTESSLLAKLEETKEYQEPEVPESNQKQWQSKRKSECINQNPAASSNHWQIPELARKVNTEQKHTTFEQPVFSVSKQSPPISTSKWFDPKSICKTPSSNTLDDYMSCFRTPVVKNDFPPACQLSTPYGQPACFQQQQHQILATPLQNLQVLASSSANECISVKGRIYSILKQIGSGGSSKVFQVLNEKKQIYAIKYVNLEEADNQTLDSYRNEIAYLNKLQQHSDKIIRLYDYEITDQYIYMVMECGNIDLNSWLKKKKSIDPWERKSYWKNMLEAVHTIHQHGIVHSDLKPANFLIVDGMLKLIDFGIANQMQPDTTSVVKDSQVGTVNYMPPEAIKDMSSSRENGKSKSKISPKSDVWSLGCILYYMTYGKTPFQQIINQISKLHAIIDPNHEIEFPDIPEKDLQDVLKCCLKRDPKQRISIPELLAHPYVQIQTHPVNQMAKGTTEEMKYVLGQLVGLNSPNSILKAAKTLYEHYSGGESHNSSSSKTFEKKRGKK

[15] = test system: T6, Receptor-type tyrosine-protein kinase FLT3 (Homo sapiens), P36888 [D835Y]; conditions: at 1 µM
T6 sequence (whole entry): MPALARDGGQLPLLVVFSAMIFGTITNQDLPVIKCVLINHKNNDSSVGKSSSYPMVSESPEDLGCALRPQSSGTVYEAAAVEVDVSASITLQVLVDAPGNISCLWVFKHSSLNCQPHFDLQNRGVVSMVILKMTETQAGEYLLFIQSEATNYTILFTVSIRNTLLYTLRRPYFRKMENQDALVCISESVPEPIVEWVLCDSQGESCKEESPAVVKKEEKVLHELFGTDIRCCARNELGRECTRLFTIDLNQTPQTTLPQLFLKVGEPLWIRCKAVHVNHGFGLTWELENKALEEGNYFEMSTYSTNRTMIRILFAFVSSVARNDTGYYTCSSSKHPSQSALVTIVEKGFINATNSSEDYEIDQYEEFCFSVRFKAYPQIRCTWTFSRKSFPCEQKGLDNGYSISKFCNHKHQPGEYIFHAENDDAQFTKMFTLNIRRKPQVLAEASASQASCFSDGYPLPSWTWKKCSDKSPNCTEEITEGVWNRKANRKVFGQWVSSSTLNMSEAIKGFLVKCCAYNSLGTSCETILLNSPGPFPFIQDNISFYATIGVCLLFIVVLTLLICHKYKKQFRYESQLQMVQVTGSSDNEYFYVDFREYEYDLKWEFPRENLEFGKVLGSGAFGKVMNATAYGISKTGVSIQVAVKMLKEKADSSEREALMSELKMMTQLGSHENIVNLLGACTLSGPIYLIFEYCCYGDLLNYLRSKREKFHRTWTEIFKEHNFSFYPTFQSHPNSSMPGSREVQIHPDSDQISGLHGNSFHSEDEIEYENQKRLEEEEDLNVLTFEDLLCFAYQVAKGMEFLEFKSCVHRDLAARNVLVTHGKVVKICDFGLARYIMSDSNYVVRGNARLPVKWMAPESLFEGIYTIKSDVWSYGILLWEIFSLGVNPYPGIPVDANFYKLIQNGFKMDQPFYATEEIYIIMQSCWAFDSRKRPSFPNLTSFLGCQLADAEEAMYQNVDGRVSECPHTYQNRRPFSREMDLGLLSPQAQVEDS

[16] = target: Vascular endothelial growth factor receptor 3 (Homo sapiens) (UniProt P35916); conditions: at 0.1 µM
[17] = target: Vascular endothelial growth factor receptor 3 (Homo sapiens) (UniProt P35916); conditions: at 1 µM
[18] = target: Macrophage colony-stimulating factor 1 receptor (Homo sapiens) (UniProt P07333); conditions: at 0.1 µM
[19] = target: Macrophage colony-stimulating factor 1 receptor (Homo sapiens) (UniProt P07333); conditions: at 1 µM
[20] = target: Tyrosine-protein kinase Fyn (Homo sapiens) (UniProt P06241); conditions: at 0.1 µM
Tyrosine-protein kinase Fyn (Homo sapiens), sequence (P06241 2-537 limits assumed): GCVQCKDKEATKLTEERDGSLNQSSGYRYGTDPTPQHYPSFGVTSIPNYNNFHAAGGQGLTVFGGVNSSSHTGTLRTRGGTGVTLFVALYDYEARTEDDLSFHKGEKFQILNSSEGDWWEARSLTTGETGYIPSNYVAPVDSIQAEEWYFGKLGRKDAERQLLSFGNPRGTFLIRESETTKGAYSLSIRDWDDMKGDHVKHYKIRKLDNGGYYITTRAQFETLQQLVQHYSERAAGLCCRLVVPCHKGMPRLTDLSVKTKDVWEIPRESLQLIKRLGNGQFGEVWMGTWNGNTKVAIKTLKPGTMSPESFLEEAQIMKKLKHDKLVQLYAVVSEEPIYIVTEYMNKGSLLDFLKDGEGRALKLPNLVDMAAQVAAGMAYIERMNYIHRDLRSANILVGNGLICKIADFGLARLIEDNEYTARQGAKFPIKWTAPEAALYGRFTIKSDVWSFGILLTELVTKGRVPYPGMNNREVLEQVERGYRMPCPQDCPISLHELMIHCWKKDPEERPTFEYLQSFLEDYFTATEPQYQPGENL

Macrophage colony-stimulating factor 1 receptor (Homo sapiens), sequence (P07333 whole entry): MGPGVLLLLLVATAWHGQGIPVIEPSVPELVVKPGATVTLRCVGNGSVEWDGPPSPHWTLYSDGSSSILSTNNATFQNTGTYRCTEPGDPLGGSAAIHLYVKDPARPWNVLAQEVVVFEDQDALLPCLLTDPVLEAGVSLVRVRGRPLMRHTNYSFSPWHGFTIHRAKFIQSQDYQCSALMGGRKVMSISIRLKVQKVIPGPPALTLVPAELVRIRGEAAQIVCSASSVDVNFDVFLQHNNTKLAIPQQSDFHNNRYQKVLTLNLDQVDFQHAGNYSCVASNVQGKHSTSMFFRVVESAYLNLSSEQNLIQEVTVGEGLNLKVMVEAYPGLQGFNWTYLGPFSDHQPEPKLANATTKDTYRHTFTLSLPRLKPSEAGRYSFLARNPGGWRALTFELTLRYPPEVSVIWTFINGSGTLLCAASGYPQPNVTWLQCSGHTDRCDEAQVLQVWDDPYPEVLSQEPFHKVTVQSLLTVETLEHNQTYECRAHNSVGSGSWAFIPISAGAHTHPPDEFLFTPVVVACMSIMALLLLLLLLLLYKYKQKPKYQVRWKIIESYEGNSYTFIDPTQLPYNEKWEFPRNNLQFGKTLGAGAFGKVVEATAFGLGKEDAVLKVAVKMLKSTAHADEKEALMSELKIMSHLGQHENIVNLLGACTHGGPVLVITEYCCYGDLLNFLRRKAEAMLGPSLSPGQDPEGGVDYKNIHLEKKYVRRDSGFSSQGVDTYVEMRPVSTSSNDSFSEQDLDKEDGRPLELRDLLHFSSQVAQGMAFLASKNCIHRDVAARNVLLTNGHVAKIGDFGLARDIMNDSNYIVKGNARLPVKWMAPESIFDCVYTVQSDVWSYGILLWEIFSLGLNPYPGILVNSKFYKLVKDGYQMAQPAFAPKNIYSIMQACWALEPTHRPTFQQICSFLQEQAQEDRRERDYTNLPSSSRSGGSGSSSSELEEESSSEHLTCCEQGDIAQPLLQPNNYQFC
Vascular endothelial growth factor receptor 3 (Homo sapiens), sequence (P35916 whole entry): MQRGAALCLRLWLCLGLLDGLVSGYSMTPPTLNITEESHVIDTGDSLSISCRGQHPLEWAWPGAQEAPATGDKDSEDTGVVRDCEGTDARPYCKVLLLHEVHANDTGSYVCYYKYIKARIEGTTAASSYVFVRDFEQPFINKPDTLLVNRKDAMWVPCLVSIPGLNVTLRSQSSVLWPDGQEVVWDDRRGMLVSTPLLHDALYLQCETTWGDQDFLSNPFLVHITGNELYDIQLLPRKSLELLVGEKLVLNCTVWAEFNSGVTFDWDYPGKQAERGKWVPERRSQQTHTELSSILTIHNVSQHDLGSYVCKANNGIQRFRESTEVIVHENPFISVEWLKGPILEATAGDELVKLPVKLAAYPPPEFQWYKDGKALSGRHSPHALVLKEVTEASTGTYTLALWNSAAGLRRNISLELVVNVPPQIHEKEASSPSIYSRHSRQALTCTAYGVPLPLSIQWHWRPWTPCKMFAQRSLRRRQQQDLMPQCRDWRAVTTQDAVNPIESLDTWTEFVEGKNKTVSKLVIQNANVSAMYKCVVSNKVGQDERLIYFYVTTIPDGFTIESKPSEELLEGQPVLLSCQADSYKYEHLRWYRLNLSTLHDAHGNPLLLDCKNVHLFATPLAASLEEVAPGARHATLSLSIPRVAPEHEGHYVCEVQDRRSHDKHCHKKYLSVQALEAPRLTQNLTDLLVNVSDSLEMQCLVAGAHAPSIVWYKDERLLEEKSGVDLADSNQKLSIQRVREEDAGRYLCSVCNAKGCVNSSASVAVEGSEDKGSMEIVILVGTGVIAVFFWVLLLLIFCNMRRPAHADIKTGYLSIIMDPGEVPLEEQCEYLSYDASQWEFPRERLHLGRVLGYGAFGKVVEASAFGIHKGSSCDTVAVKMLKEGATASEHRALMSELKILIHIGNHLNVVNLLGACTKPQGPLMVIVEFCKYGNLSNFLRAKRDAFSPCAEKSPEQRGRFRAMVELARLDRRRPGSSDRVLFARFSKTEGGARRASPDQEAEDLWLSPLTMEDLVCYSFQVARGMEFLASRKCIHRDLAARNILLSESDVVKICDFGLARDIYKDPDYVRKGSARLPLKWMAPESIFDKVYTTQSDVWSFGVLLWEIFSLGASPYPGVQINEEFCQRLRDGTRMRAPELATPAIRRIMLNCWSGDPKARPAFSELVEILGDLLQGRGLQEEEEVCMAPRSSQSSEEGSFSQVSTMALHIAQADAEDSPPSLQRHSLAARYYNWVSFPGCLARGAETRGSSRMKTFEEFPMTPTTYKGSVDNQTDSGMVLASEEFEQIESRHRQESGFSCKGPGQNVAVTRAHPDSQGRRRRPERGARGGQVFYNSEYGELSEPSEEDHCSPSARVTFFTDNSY
Serine/threonine-protein kinase Nek7 (Homo sapiens), sequence (Q8TDX7 whole entry, looked up): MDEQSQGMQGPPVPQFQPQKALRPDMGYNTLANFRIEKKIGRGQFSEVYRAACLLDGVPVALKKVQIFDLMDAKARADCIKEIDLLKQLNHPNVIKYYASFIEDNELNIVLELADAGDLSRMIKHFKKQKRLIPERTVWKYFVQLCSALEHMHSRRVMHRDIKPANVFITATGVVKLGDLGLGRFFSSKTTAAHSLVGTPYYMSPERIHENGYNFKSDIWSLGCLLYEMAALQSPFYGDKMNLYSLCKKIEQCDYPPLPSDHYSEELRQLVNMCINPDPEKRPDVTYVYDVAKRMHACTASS
Serine/threonine-protein kinase Nek6 (Homo sapiens), sequence (Q9HC98 whole entry): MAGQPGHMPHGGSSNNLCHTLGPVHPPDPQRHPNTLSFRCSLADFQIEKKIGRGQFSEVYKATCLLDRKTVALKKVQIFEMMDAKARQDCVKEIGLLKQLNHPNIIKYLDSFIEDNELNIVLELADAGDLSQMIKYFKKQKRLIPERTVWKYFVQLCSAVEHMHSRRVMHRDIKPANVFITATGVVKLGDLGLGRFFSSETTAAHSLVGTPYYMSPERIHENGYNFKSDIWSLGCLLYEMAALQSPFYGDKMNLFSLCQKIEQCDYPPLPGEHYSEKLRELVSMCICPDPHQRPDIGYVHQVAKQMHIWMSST
Serine/threonine-protein kinase PLK1 (Homo sapiens), sequence (P53350 whole entry): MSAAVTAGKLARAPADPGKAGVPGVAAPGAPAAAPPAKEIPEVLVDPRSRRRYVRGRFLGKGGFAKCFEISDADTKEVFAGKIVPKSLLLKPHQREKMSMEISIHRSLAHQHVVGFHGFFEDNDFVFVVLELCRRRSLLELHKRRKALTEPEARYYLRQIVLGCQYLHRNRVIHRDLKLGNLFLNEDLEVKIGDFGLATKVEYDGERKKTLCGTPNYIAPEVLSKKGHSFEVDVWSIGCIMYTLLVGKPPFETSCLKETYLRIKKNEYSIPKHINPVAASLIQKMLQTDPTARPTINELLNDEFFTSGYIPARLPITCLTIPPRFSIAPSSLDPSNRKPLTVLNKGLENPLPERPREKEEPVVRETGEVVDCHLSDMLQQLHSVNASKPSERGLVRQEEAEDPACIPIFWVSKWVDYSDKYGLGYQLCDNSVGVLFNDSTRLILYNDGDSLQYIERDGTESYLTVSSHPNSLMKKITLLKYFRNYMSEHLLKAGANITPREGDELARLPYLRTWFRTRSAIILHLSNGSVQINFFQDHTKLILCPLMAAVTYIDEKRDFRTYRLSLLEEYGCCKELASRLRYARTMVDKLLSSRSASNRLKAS

Structure (SMILES) | inhibition [1] [%] | inhibition [2] [%] | inhibition [3] [%] | inhibition [4] [%] | inhibition [5] [%] | inhibition [6] [%] | inhibition [7] [%] | inhibition [8] [%] | inhibition [9] [%] | inhibition [10] [%] | inhibition [11] [%] | inhibition [12] [%] | inhibition [13] [%] | inhibition [14] [%] | inhibition [15] [%] | inhibition [16] [%] | inhibition [17] [%] | inhibition [18] [%] | inhibition [19] [%] | inhibition [20] [%]
N#Cc1c(NC(=O)CN2CCOCC2)sc2c1CCCC2 | 92 | 2.42 | 6.07 | 4.61 | 4.37 | 3.33 | 5.18 | 2.96 | 3.61 | 6.26 | 1.68 | 2.26 | 2.27 | 9.9 | 0.1 | 0.77 | 3.83 | 5.19 | 2.67 | 0.52
COC(=O)Nc1nc2ccc(S(=O)(=O)c3ccc(NC(=O)Nc4cc(C(F)(F)F)ccc4F)cc3)cc2[nH]1 | 4.2 | 2.08 | 1.85 | 3.76 | 4.26 | 4.42 | -3.58 | 2.46 | 2.19 | 2.21 | 7.16 | 3.83 | 2.15 | 5.04 | 7.26 | 0.23 | 0.36 | -1.07 | 2.06 | 1.02
CCNC(=O)O[C@H]1CN[C@H](C#Cc2cc3ncnc(Nc4ccc(OCc5cccc(F)c5)c(Cl)c4)c3s2)C1 | 2.76 | 1.8 | 2.36 | 3.33 | 6.2 | 3.89 | 0.56 | 3.85 | 3.51 | 12 | 4.6 | 3.22 | 3.29 | 2.67 | 2.57 | 5.21 | -0.66 | 3.01 | 2.53 | 3.33
